Test results: PubChem BioAssay AID1159580 (chemical genetic matrix, 2015)
The whole screen tested about 5,500 compounds, of which about 2,000 (36%) were called active. Roughly 18% stayed inconclusive and do not appear here. No stated cut-off is given here; in the data, active means normalized growth mostly below about 0.91 (no sharp cut-off); inconclusive means no clear call, values can overlap the other calls; inactive means mostly above about 0.92. The list shows a part of the results.

Assay: chemical genetic growth profiling, strain panel (AID 1159580);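 further: tested at 20 µM; growth read once vehicle control cultures reached saturation at 30 °C; 1 = growth at the plate median or of vehicle wells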
Conditions: growth OD

Measured: normalized growth

COc1c(Cl)ccc(Cl)c1C(=O)O
inactive: S. cerevisiae deletion strains, locus YJR043C, strain POL32, stronger effect = lower value 1.01 | S. cerevisiae deletion strains, locus YJR075W, strain HOC1, stronger effect = lower value 0.971 | S. cerevisiae deletion strains, locus YKL009W, strain mrt4, stronger effect = lower value 1.02 | S. cerevisiae deletion strains, locus YKL068W, stronger effect = lower value 1.01 | S. cerevisiae deletion strains, locus YKL085W, strain MDH1 (second series), stronger effect = lower value 1.01 | S. cerevisiae deletion strains, locus YKL085W, strain MDH1, stronger effect = lower value 1.01 | S. cerevisiae deletion strains, locus YKL160W, strain elf1, stronger effect = lower value 0.988 | S. cerevisiae deletion strains, locus YKL190W, strain CNB1, stronger effect = lower value 1.01 | S. cerevisiae deletion strains, locus YKR001C, strain vps1, stronger effect = lower value 1.02 | S. cerevisiae deletion strains, locus YKR026C, strain gcn3, stronger effect = lower value 0.984 | S. cerevisiae deletion strains, locus YKR091W, strain srl3, stronger effect = lower value 0.985 | S. cerevisiae deletion strains, locus YLL001W, strain dnm1, stronger effect = lower value 0.995 | S. cerevisiae deletion strains, locus YLL026W, stronger effect = lower value 0.979 | S. cerevisiae deletion strains, locus YLL041C, strain sdh2, stronger effect = lower value 0.994 | S. cerevisiae deletion strains, locus YLR027C, strain aat2, stronger effect = lower value 0.982 | S. cerevisiae deletion strains, locus YLR039C, strain RIC1, stronger effect = lower value 1.06 | S. cerevisiae deletion strains, locus YLR058C, strain SHM2, stronger effect = lower value 1.02 | S. cerevisiae deletion strains, locus YLR102C, strain apc9, stronger effect = lower value 1.01 | S. cerevisiae deletion strains, locus YLR221C, strain rsa3, stronger effect = lower value 0.983 | S. cerevisiae deletion strains, locus YLR258W, strain gsy2, stronger effect = lower value 0.986 | S. cerevisiae deletion strains, locus YLR262C, strain YPT6 (second series), stronger effect = lower value 0.997 | S. cerevisiae deletion strains, locus YLR262C, strain YPT6, stronger effect = lower value 1.07 | S. cerevisiae deletion strains, locus YLR268W, strain sec22, stronger effect = lower value 1.03 | S. cerevisiae deletion strains, locus YLR320W, strain mms22, stronger effect = lower value 0.974 | S. cerevisiae deletion strains, locus YLR330W, strain CHS5, stronger effect = lower value 1.01 | S. cerevisiae deletion strains, locus YLR342W, strain FKS1 (second series), stronger effect = lower value 1.05 | S. cerevisiae deletion strains, locus YLR342W, strain FKS1, stronger effect = lower value 0.979 | S. cerevisiae deletion strains, locus YLR357W, strain rsc2, stronger effect = lower value 0.992 | S. cerevisiae deletion strains, locus YLR370C, strain arc18, stronger effect = lower value 0.986 | S. cerevisiae deletion strains, locus YLR371W, strain rom2, stronger effect = lower value 1.01 | S. cerevisiae deletion strains, locus YLR384C, strain iki3, stronger effect = lower value 0.985 | S. cerevisiae deletion strains, locus YLR418C, strain cdc73, stronger effect = lower value 1.02 | S. cerevisiae deletion strains, locus YML016C, strain PPZ1, stronger effect = lower value 1.01 | S. cerevisiae deletion strains, locus YML032C, strain rad52, stronger effect = lower value 1.02 | S. cerevisiae deletion strains, locus YML120C, strain ndi1, stronger effect = lower value 0.97 | S. cerevisiae deletion strains, locus YML124C, strain tub3, stronger effect = lower value 1.01 | S. cerevisiae deletion strains, locus YMR058W, strain fet3, stronger effect = lower value 0.979 | S. cerevisiae deletion strains, locus YMR078C, strain ctf18, stronger effect = lower value 1.02 | S. cerevisiae deletion strains, locus YMR125W, strain sto1, stronger effect = lower value 0.951 | S. cerevisiae deletion strains, locus YMR129W, stronger effect = lower value 0.987 | S. cerevisiae deletion strains, locus YMR205C, strain PFK2, stronger effect = lower value 0.975 | S. cerevisiae deletion strains, locus YMR223W, strain ubp8, stronger effect = lower value 1.01 | S. cerevisiae deletion strains, locus YMR231W, strain pep5, stronger effect = lower value 0.984 | S. cerevisiae deletion strains, locus YMR263W, strain SAP30, stronger effect = lower value 1.01 | S. cerevisiae deletion strains, locus YMR307W, strain GAS1, stronger effect = lower value 1.06 | S. cerevisiae deletion strains, locus YNL067W, strain RPL9B, stronger effect = lower value 1.01 | S. cerevisiae deletion strains, locus YNL071W, strain lat1, stronger effect = lower value 0.992 | S. cerevisiae deletion strains, locus YNL128W, strain TEP1, stronger effect = lower value 1 | S. cerevisiae deletion strains, locus YNL153C, strain GIM3, stronger effect = lower value 1.01 | S. cerevisiae deletion strains, locus YNL209W, strain ssb2, stronger effect = lower value 0.988 | S. cerevisiae deletion strains, locus YNL233W, strain BNI4, stronger effect = lower value 1.01 | S. cerevisiae deletion strains, locus YNL248C, strain rpa49, stronger effect = lower value 0.982 | S. cerevisiae deletion strains, locus YNL250W, strain rad50, stronger effect = lower value 1 | S. cerevisiae deletion strains, locus YNL271C, strain bni1, stronger effect = lower value 1.01 | S. cerevisiae deletion strains, locus YNL298W, strain CLA4, stronger effect = lower value 1.02 | S. cerevisiae deletion strains, locus YNL307C, strain MCK1, stronger effect = lower value 1.03 | S. cerevisiae deletion strains, locus YNL322C, strain KRE1 (second series), stronger effect = lower value 0.983 | S. cerevisiae deletion strains, locus YNL322C, strain KRE1, stronger effect = lower value 1.01 | S. cerevisiae deletion strains, locus YNR049C, strain mso1, stronger effect = lower value 0.977 | S. cerevisiae deletion strains, locus YNR052C, strain pop2, stronger effect = lower value 1.01 | S. cerevisiae deletion strains, locus YOL006C, strain TOP1, stronger effect = lower value 1.05 | S. cerevisiae deletion strains, locus YOL012C, strain htz1 0.945 | S. cerevisiae deletion strains, locus YOL147C, strain pex11, stronger effect = lower value 1.01 | S. cerevisiae deletion strains, locus YOR001W, strain rrp6, stronger effect = lower value 0.991 | S. cerevisiae deletion strains, locus YOR061W, strain CKA2, stronger effect = lower value 1.01 | S. cerevisiae deletion strains, locus YOR069W, strain VPS5, stronger effect = lower value 1 | S. cerevisiae deletion strains, locus YOR070C, strain gyp1, stronger effect = lower value 0.988 | S. cerevisiae deletion strains, locus YOR080W, strain dia2, stronger effect = lower value 0.969 | S. cerevisiae deletion strains, locus YOR083W, strain WHI5, stronger effect = lower value 0.988 | S. cerevisiae deletion strains, locus YOR106W, strain vam3, stronger effect = lower value 0.995 | S. cerevisiae deletion strains, locus YOR136W, strain idh2, stronger effect = lower value 1.01 | S. cerevisiae deletion strains, locus YOR144C, strain elg1, stronger effect = lower value 1.01 | S. cerevisiae deletion strains, locus YOR184W, strain ser1, stronger effect = lower value 1.02 | S. cerevisiae deletion strains, locus YOR265W, strain rbl2, stronger effect = lower value 0.976 | S. cerevisiae deletion strains, locus YOR270C, strain vph1, stronger effect = lower value 0.993 | S. cerevisiae deletion strains, locus YOR290C, strain snf2, stronger effect = lower value 0.997 | S. cerevisiae deletion strains, locus YOR316C, strain cot1, stronger effect = lower value 1.01 | S. cerevisiae deletion strains, locus YPL051W, strain arl3, stronger effect = lower value 0.995 | S. cerevisiae deletion strains, locus YPL055C, strain LGE1, stronger effect = lower value 1.02 | S. cerevisiae deletion strains, locus YPL078C, strain atp4, stronger effect = lower value 0.982 | S. cerevisiae deletion strains, locus YPL106C, strain sse1, stronger effect = lower value 0.979 | S. cerevisiae deletion strains, locus YPL240C, strain hsp82, stronger effect = lower value 0.997 | S. cerevisiae deletion strains, locus YPL241C, strain CIN2, stronger effect = lower value 1.01 | S. cerevisiae deletion strains, locus YPR119W, strain clb2, stronger effect = lower value 1.01 | S. cerevisiae deletion strains, locus YPR141C, strain kar3, stronger effect = lower value 1.02 | S. cerevisiae deletion strains, locus YPR163C, strain tif3, stronger effect = lower value 1.01 | S. cerevisiae deletion strains, locus YPR167C, strain met16, stronger effect = lower value 1.01 | S. cerevisiae deletion strains, strain wtn01, stronger effect = lower value 1.01 | S. cerevisiae strains, strain wild type, stronger effect = lower value 1.01
